Some test systems named below: HCT-15 colon; HT29 colon; SNB-75 CNS; SNB-19 CNS; U251 CNS; PC-3 prostate; SK-MEL-5 melanoma; UACC-62 melanoma; LOX IMVI melanoma; SK-MEL-28 melanoma; SK-MEL-2 melanoma; EKVX NSCLC; SN12C renal; UO-31 renal; TK-10 renal; ACHN renal; CAKI-1 renal; CCRF-CEM leukemia; MOLT-4 leukemia.
Common to all, as to assay: NCI-60 one-dose screen, 48 h (100 = growth as untreated, 0 = no growth, -100 = all killed)
What all share (settings): 10 µM unless noted

Compounds without any hit were thinned out: in the full panel of roughly 83,000, 20% have a hit.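 Activity criterion: percent growth below 10, measured after cells in 96-well plates were exposed to a single compound concentration for 48 hours.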 Values without a mark were called inactive. Active and inactive are the calls of the source.

With `O=C(Cc1ccc(/C=C/C(=O)c2ncc[nH]2)cc1)Nc1ccc(C(F)(F)F)cc1`, the growth was -51.6% (active) in the assay with HCT-15 colon; -32.5% (active) in the assay with HT29 colon; 43.6% in the assay on SNB-75 CNS; 15.3% in the assay on SNB-19 CNS; -88.8% (active) with U251 CNS; 36.6% with PC-3 prostate. The growth was 47.7% with SK-MEL-5 melanoma; 46.5% in the assay on UACC-62 melanoma; -80% (active) with LOX IMVI melanoma; 67.3% in the assay with SK-MEL-28 melanoma; 100% in the assay with SK-MEL-2 melanoma; 71.8% with EKVX NSCLC. The growth in the assay with SN12C renal is 29.5%; in the assay with UO-31 renal, -41.7% (active); in the assay with TK-10 renal, 87.5%; in the assay on ACHN renal, 56%; in the assay with CAKI-1 renal it was 68.7%; in the assay on CCRF-CEM leukemia, -9.03% (active). The growth with MOLT-4 leukemia is 6.36% (active).

As to `CCSc1ccc2c(c1)N(CCCN1CCN(C)CC1)c1ccccc1S2`, the growth with HCT-15 colon was 2.48% (active); in the assay on HT29 colon it was -14.7% (active); with SNB-75 CNS, 28.3%; in the assay with SNB-19 CNS, 68.8%; in the assay with U251 CNS, 36.2%; in the assay with PC-3 prostate it was 51.9%. The growth was -98.7% (active) with SK-MEL-5 melanoma; -43% (active) in the assay on UACC-62 melanoma; -82.5% (active) with LOX IMVI melanoma; -85.2% (active) in the assay on SK-MEL-28 melanoma; 69% in the assay with SK-MEL-2 melanoma; 59.3% in the assay on EKVX NSCLC. Further, the growth in the assay with SN12C renal was 57.6%; in the assay on UO-31 renal it was 9.67% (active); with TK-10 renal it was 55.6%; in the assay on ACHN renal, 43.5%; in the assay with CAKI-1 renal, 50%; in the assay with CCRF-CEM leukemia, 27.9%.

For `COc1ccc(/C=N/C2=C(C#N)C(c3ccccc3[N+](=O)[O-])c3ccc4ccccc4c3O2)cc1` (stereo not given), the growth was 75.3% in the assay on HCT-15 colon; 112% in the assay with HT29 colon; 61.3% in the assay with SNB-75 CNS; 96.6% in the assay on SNB-19 CNS; 101% in the assay on U251 CNS; 71.7% with PC-3 prostate. For the same compound, the growth was 81.9% in the assay on SK-MEL-5 melanoma; 81.1% in the assay with UACC-62 melanoma; 90.3% with LOX IMVI melanoma; 113% in the assay with SK-MEL-28 melanoma; 92.8% in the assay on SK-MEL-2 melanoma; 72.1% with EKVX NSCLC. Also, the growth is 91.6% in the assay with SN12C renal; 64.8% in the assay on UO-31 renal; 182% with TK-10 renal; 90.8% in the assay with ACHN renal; 68.3% in the assay on CAKI-1 renal; 106% with CCRF-CEM leukemia. In the assay with MOLT-4 leukemia, the growth was 89.5%.

`CCc1c(Nc2ccc(C)cc2)[nH]c(N)nc1=S`: the growth in the assay with HCT-15 colon was 99.7%; in the assay with HT29 colon, 103%; in the assay on SNB-75 CNS, 93.5%; in the assay on SNB-19 CNS it was 98.3%; in the assay on U251 CNS, 97%; in the assay with PC-3 prostate, 107%. Moreover, the growth was 101% with SK-MEL-5 melanoma; 93.8% in the assay on UACC-62 melanoma; 105% with LOX IMVI melanoma; 104% in the assay on SK-MEL-28 melanoma; 103% with SK-MEL-2 melanoma; 84.9% in the assay on EKVX NSCLC. Moreover, the growth is 98.4% with SN12C renal; 91.5% in the assay with UO-31 renal; 111% in the assay with TK-10 renal; 98% in the assay on ACHN renal; 89.8% with CAKI-1 renal; 107% with CCRF-CEM leukemia.

Take `Cc1ccc(Nc2cc(=S)nc(N)[nH]2)cc1C`: the growth in the assay with HCT-15 colon was 104%; in the assay with HT29 colon it was 94.3%; in the assay on SNB-75 CNS, 78.1%; with SNB-19 CNS, 90.1%; with U251 CNS, 92.1%; in the assay with PC-3 prostate, 90.7%. For the same compound, the growth with SK-MEL-5 melanoma is 102%; with UACC-62 melanoma, 89.2%; in the assay with LOX IMVI melanoma, 105%; in the assay on SK-MEL-28 melanoma, 101%; with SK-MEL-2 melanoma, 99.9%; in the assay on EKVX NSCLC it was 79%. In addition, the growth in the assay on SN12C renal is 92.4%; in the assay with UO-31 renal, 81.4%; with TK-10 renal, 144%; with ACHN renal, 91.2%; with CAKI-1 renal, 90.5%; with CCRF-CEM leukemia, 112%. In addition, the growth in the assay on MOLT-4 leukemia was 97.4%.

Consider `CCCCN(CCCC)CCc1c(C)cc(C)c(CCN(CCCC)CCCC)c1O`, for which the growth was 36.7% in the assay on HCT-15 colon; 11.9% with HT29 colon; 82.8% with SNB-75 CNS; 22.8% with SNB-19 CNS; 24.6% in the assay on U251 CNS; 14.1% with PC-3 prostate. For the same compound, the growth is 0.474% (active) in the assay on SK-MEL-5 melanoma; 3.34% (active) in the assay on UACC-62 melanoma; 28.2% in the assay on LOX IMVI melanoma; 23.2% with SK-MEL-28 melanoma; 1.41% (active) in the assay with SK-MEL-2 melanoma; 14.4% in the assay on EKVX NSCLC. The growth in the assay with SN12C renal is 22.9%; in the assay with UO-31 renal it was 28.4%; in the assay with TK-10 renal, 37.4%; in the assay with ACHN renal, 29.3%; with CAKI-1 renal, 39.7%; in the assay with CCRF-CEM leukemia, 26.6%. The growth in the assay with MOLT-4 leukemia is 16.2%.

As to `COc1ccccc1OCC(=O)N1CCCCCC1`, the growth with HCT-15 colon was 103%; in the assay on HT29 colon, 95.2%; in the assay with SNB-75 CNS, 91.4%; with SNB-19 CNS it was 96.2%; with U251 CNS, 95.3%; in the assay on PC-3 prostate, 89.8%. Also, the growth with SK-MEL-5 melanoma was 100%; in the assay with UACC-62 melanoma, 99.4%; with LOX IMVI melanoma, 93.6%; in the assay with SK-MEL-28 melanoma, 101%; with SK-MEL-2 melanoma, 114%; in the assay on EKVX NSCLC it was 89.6%. Besides, the growth with SN12C renal was 103%; in the assay on UO-31 renal it was 92%; in the assay with TK-10 renal, 96.1%; in the assay with ACHN renal it was 105%; with CAKI-1 renal, 84.1%; in the assay on CCRF-CEM leukemia, 101%. For the same compound, the growth with MOLT-4 leukemia was 86.9%.

Turning to `Clc1ccc2c(c1)c(-c1ccccc1)nc1nncn12`, the growth is 108% in the assay with HCT-15 colon; 104% with HT29 colon; 98.3% with SNB-75 CNS; 109% with SNB-19 CNS; 105% with U251 CNS; 111% in the assay with PC-3 prostate. Moreover, the growth in the assay with SK-MEL-5 melanoma was 105%; with UACC-62 melanoma, 113%; with LOX IMVI melanoma, 102%; in the assay on SK-MEL-28 melanoma it was 121%; in the assay with SK-MEL-2 melanoma, 102%; in the assay with EKVX NSCLC it was 109%. For the same compound, the growth with SN12C renal was 104%; in the assay with UO-31 renal, 90.8%; in the assay with TK-10 renal it was 114%; in the assay on ACHN renal, 117%; in the assay on CAKI-1 renal, 105%; in the assay with CCRF-CEM leukemia, 101%. Also, in the assay on MOLT-4 leukemia, the growth was 96.7%.
